The structures appear in SMILES notation. Records with an inconclusive call do not appear. Activity calls are given as the source filed them. The call rests on the fitted dose curve; in most records, active means well fitted curve in the direction sought with a large enough effect; inconclusive means small, poorly fitted or top-dose-only effect, or another doubt; inactive means no such curve, though single readings can be large; an effect the other way counts as inactive or inconclusive.

Assay [1] relates to Zika virus NS2B-NS3 protease (linked construct). Briefly: Primary screen NINDS Rhodamine qHTS for Zika virus inhibitors (AID 1347160). Further: nearly all actives have a fitted effect of over 55% in size. The procedure, abridged: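 Purified NS2B-NS3 protease with the NS2B hydrophilic domain joined by a flexible linker (25 nM) in 10 mM Tris-HCl pH 8.0, 0.01% Tween 20, preincubated 15 min at RT with compound; Rhodamine110 peptide substrate 1.5 µM; fluorescence change over 15 min; 4-parameter Hill fit.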
A general note: qHTS replaces the single test concentration by a dilution series.

The target of assay [2] is Calcium and integrin-binding protein 1 (Homo sapiens) (UniProt Q99828). Briefly: Primary qHTS for Identification of Calcium Integrin Binding Protein 1 (CIB1) Competitor (AID 1508620).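 Further: GST tagged CIB1 binding a fluorescein labelled alphaIIb integrin peptide tracer; top concentration of the series differs between compounds.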 The essentials:
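Fluorescence polarization competition: CIB1-GST (1 uM final) preincubated with compound 15 min at room temperature, then FITC-labeled alphaIIb peptide (100 nM final) added for another 15 min. Polarization read at Ex 480/Em 540.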

The nature of assay [3]: Primary qHTS for inhibitors of nuclear receptor binding SET domain protein 2 (NSD2) in an isogenic RCH-ACV NSD2 p.E1099K mutant (9B) (AID 1645876). Further: nearly all actives have a fitted effect of over 70% in size. Further: potency means the concentration at half of the fitted maximal effect.
The nature of assay [4]: Primary qHTS for inhibitors of nuclear receptor binding SET domain protein 2 (NSD2) in an RCH-ACV wild type WT cells (2C) (AID 1645877). Further: potency means the concentration at half of the fitted maximal effect; nearly all actives have a fitted effect of over 70% in size.
Assay [5] deals with Glutathione peroxidase 1 (Homo sapiens) (UniProt P07203). Put plainly: Primary qHTS Assay for Inhibitors of Recombinant Selenoprotein Glutathione Peroxidase 1 (GPX1) (AID 1845191). Further: nearly all actives have a fitted effect of over 65% in size. The procedure, abridged:
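Recombinant GPX1 (10 nM final) was preincubated with compound for 30 min at room temperature, then reacted with 1 mM GSH, 0.5 mM CHP, 0.5 mM NADPH and 100 nM glutathione reductase; NADPH fluorescence (340/450 nm) was read at 0 and 15 min.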

Assay [6] concerns the target Phospholipid hydroperoxide glutathione peroxidase GPX4 (Homo sapiens) (UniProt P36969). Briefly: Primary qHTS Assay for Inhibitors of Recombinant Selenoprotein Glutathione Peroxidase 4 (GPX4) (AID 1845192). Further: nearly all actives have a fitted effect of over 65% in size. The note with it: outcome: dose series up to 50 µM unless noted. The essentials:
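GR-coupled readout: 100 nM GR, 1 mM GSH, 0.5 mM NADPH; NADPH fluorescence (ex 340/em 450 nm) read at t=0 and after 15 min RT. GPX4 200 nM, preincubated 30 min with compound; substrate 0.5 mM CHP.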

The target in assay [7] is Luciferin 4-monooxygenase (Photinus pyralis) (UniProt P08659). Put plainly: Primary firefly luciferase (FLuc) qHTS assay for identification of artifact compounds. (AID 1845220). Further: nearly all actives have a fitted effect of over 60% in size. The essentials: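 qHTS, 15 min compound preincubation with substrate (10 uM luciferin, 10 uM ATP) at RT, then 10 nM FLuc; 5 min; luminescence; % inhibition vs no-enzyme/DMSO controls, 4-parameter Hill fit.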

Assay [8] has as its system Nanoluciferase (engineered Oplophorus gracilirostris luciferase). Put plainly: Primary Nanoluciferase (NLuc) qHTS assay for identification of artifact compounds. (AID 1845222). The procedure, abridged: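 Luminescence read-out of secreted NLuc in S16 cell conditioned medium (1:55); compounds tested with 15 min RT preincubation, then Nano-Glo substrate 1:100, 5 min. % inhibition vs no-enzyme and DMSO controls, 4-parameter Hill fit.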

Assay [9] in a line: Primary redox qHTS assay for identification of artifact compounds. (AID 1845223). The procedure, abridged:
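Amplex Red (25 uM) and HRP (250 mU/mL) in HBSS, with compounds for 15 min, then 250 uM DTT for 30 min, room temperature, dark. Fluorescence 525/598 nm read; normalized to DMSO and 10 uM DA3003; Hill fit.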

The next assay deals with C33A. Put plainly: Primary qHTS to identify gynecologic anti-cancer compounds using libraries of approved drugs and bioactive compounds (AID 1345084). Further: nearly all actives have a fitted effect of over 55% in size. Further: potency means the concentration at half of the fitted maximal effect. Conditions: Gynecologic cancer cell panel viability, ATPlite luminescence, 48 h; series mostly up to 57.5 µM. The procedure, abridged: (§1)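 Cells, 1,000 per well, were allowed to settle for 16 h at 37 C before compound addition. Five concentrations were tested for 48 h, and viability was read by ATPlite luminescence after 15 min at room temperature.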

The next assay relates to CAOV3. Described as above. Conditions: Gynecologic cancer cell panel viability, ATPlite luminescence, 48 h; series mostly up to 57.5 µM. The essentials: as §1
A general note: In ATP-based viability assays light output follows the ATP content of the culture.

The next assay concerns CASKI. The description is as above. The note with it: Gynecologic cancer cell panel viability, ATPlite luminescence, 48 h; series mostly up to 57.5 µM. The procedure, abridged:
as §1

In the next assay the test system is Es-2. The description is as above. The note with it: Gynecologic cancer cell panel viability, ATPlite luminescence, 48 h; series mostly up to 57.5 µM. The essentials: as §1
The subject of the next assay is HeLa. Described as above. Conditions: Gynecologic cancer cell panel viability, ATPlite luminescence, 48 h; series mostly up to 57.5 µM. The essentials: as §1
Another assay deals with JEG-3. Described as above. The note with it: Gynecologic cancer cell panel viability, ATPlite luminescence, 48 h; series mostly up to 57.5 µM. The essentials:
as §1

The test system of a further assay is OV90. The description is as above. Conditions: Gynecologic cancer cell panel viability, ATPlite luminescence, 48 h; series mostly up to 57.5 µM. The essentials: as §1
Another assay deals with Tov-21-G. The assay is described as above. The note with it: Gynecologic cancer cell panel viability, ATPlite luminescence, 48 h; series mostly up to 57.5 µM. The essentials: as §1
The next assay has as its system Tov112D. The assay is described as above. The note with it: Gynecologic cancer cell panel viability, ATPlite luminescence, 48 h; series mostly up to 57.5 µM. The procedure, abridged:
as §1

The subject of a further assay is Hek293T. Described as above. The note with it: Gynecologic cancer cell panel viability, ATPlite luminescence, 48 h, control line for the selectivity index; series mostly up to 57.5 µM. The essentials: as §1
The nature of assay [10]: Primary fluorescence-based thiol-reactive (MSTI) qHTS assay for identification of artifact compounds. (AID 1845221).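 Further: thiol-reactive compounds lower the probe fluorescence signal; nearly all actives have a fitted effect of over 65% in size.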 The procedure, abridged: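 qHTS titration of compound; 4 uM MSTI, PBS pH 7.4, 2% DMSO; 1 h RT, dark; fluorescence 525/598 nm; normalized to Acetyl-MSTI and MSTI; 4-parameter Hill fit.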

Glutathione peroxidase 1 (Homo sapiens), sequence (P07203 whole entry, looked up): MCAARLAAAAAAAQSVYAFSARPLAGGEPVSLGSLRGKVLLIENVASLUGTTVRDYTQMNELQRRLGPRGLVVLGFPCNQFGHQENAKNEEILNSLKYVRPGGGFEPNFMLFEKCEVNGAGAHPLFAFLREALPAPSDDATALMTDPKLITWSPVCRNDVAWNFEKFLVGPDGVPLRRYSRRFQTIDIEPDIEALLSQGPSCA
Calcium and integrin-binding protein 1 (Homo sapiens), sequence (Q99828 whole entry, looked up): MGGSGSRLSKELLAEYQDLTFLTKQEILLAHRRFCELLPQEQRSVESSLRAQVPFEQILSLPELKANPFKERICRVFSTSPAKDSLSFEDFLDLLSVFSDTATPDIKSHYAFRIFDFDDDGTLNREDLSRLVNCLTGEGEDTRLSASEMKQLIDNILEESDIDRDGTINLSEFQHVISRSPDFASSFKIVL
Phospholipid hydroperoxide glutathione peroxidase GPX4 (Homo sapiens), sequence (P36969 whole entry, looked up): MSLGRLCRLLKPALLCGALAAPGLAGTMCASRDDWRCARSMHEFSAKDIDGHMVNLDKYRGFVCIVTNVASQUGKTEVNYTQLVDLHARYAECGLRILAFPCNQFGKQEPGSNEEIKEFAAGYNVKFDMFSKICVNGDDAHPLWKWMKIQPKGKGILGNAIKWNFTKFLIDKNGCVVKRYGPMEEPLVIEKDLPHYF

For the compound `C=C1C(=O)O[C@@H]2/C=C(/C)CC3C=C(C[C@H](OC(=O)/C(C)=C\C)[C@@H]12)C(=O)O3` (stereo partly drawn), the Potency entry in assay [1], in assay [5], in [6], in [7], in assay [8] and in assay [9] was “inactive” each time. Moreover, the Potency result in the assay on C33A, in the assay on CAOV3, in the assay on CASKI, with Es-2, in the assay on HeLa and in the assay on JEG-3 was “inactive” throughout. In addition, the Potency result in the assay on OV90, with Tov-21-G and in the assay on Tov112D was “inactive” each time. Also, the outcome in assay [2] was inactive. For the same compound, the Potency in [3] was 16 µM (active); in [4], 3.58 µM (active).

Consider `CN(C)C(=O)c1cc2cnc(Nc3ccc(N4CCNCC4)cn3)nc2n1C1CCCC1`, for which the Potency result in assay [1], in [5], in assay [6], in assay [7], in assay [8] and in [9] was “inactive” each time. Moreover, the Potency entry in the assay with C33A, in the assay on CAOV3, with CASKI, with Es-2, in the assay on HeLa and with Hek293T was “inactive” throughout. The Potency result in the assay with JEG-3, in the assay on OV90, with Tov-21-G and in the assay with Tov112D was “inactive” in each case. In assay [2], the result was inactive. The results for the Potency in [3] and in [4] were 4.09 µM (active) and 5.15 µM (active), respectively.

As to `C[C@H](NC(=O)C(C)(C)Oc1ccc(C(F)(F)F)cn1)[C@@H](Cc1ccc(Cl)cc1)c1cccc(C#N)c1`, the Potency result in [1], in [5], in assay [6], in assay [7], in [10] and in assay [8] was “inactive” throughout. Further, the Potency entry (in assay [9]; with C33A; in the assay on CAOV3; in the assay with CASKI; with Es-2; in the assay on JEG-3) was “inactive” throughout. For the same compound, the Potency entry with OV90, in the assay on Tov-21-G and in the assay with Tov112D was “inactive” in each case. Further, the Potency is 16.3 µM (active) in assay [3] and 20.5 µM (active) in [4].

As to `C[C@@H](CN1CCC(n2c(=O)[nH]c3cc(Cl)ccc32)CC1)NC(=O)c1ccc2ccccc2c1`, the Potency entry in assay [1], in assay [5], in assay [7], in assay [10], in [8] and in assay [9] was “inactive” in each case. Moreover, the Potency entry in the assay with C33A, in the assay on CASKI, with Es-2, in the assay on HeLa, in the assay with Hek293T and in the assay with JEG-3 was “inactive” in each case. Besides, the Potency entry with Tov-21-G and in the assay on Tov112D was “inactive” throughout. Besides, in assay [2], the outcome was inactive. Besides, the Potency in [3] was 10.3 µM (active); in assay [4], 16.3 µM (active).

`COc1ccc2c3ccnc4ccc(=O)n(c2c1)c43`: the Potency entry in [1], in [5], in assay [7], in assay [10], in assay [8] and in assay [9] was “inactive” throughout. Moreover, the Potency entry in the assay on C33A, in the assay with CAOV3, in the assay with JEG-3 and in the assay on OV90 was “inactive” each time. Besides, the result in [2] was inactive. For the same compound, the Potency with HeLa is 14.1 µM (active).

For `O=C(CC1NCCC[C@H]1O)Cn1cnc2cc(Br)c(Cl)cc2c1=O` (stereo partly drawn), the Potency result (in assay [1]; in assay [3]; in assay [7]; in [8]; in [9]; in the assay with C33A) was “inactive” in each case. The Potency entry with CAOV3, with CASKI, in the assay with Es-2, with HeLa, with Hek293T and in the assay with JEG-3 was “inactive” in each case. Moreover, the Potency result in the assay on OV90, in the assay with Tov-21-G and in the assay with Tov112D was “inactive” each time.

(Values after PubChem BioAssay (NCATS).)
